Laboratory results: PubChem BioAssay AID588382 (National Center for Advancing Translational Sciences (NCATS), 2011)
About 150 (12%) of roughly 1,300 compounds were called active. Roughly 30% stayed inconclusive and do not appear here. Shown is part of a subset that was picked to be rich in actives. Unmarked numbers belong to inactive results. The call rests on the fitted dose curve; in most records, active means well fitted cell-killing curve with a large enough effect; inconclusive means small, poorly fitted or top-dose-only effect, or effect the other way; inactive means flat fitted curve, though single readings scatter.

Experiment: qHTS of small molecules that selectively kill Giardia lamblia: Hit Validation in HepG2 cytotox;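 further: compound exposure lasted overnight at 37 deg C; nearly all actives have a fitted effect of over 55% in size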;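 on activity change, negative = cytotoxicity: viability measured as cellular ATP by ATPLite luminescence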
Details: cell viability; Potency: HepG2 cytotoxicity; series mostly up to 38.3 µM; activity change, negative = cytotoxicity: at the top concentration
Procedure, shortened: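 HepG2 cells seeded and incubated overnight at 37 deg C, then 23 nL compound added by pintool and incubated overnight at 37 deg C. Viability read as ATP luminescence with ATPLite after 15 min at room temperature.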
On the % scale 0 is the no-effect control and ±100 the full control effect; potency means the concentration at half of the fitted maximal effect.

SMILES | activity change, negative = cytotoxicity [%] | Potency
CS(=O)(=O)N1CCN(c2ccccc2NC(=O)c2ccc([N+](=O)[O-])o2)CC1 | -6.16 | 
Cc1ccccc1C(=O)N1CCN(c2ccc(NC(=O)c3ccc([N+](=O)[O-])o3)cc2)CC1 |  | 3.29 µM (active)
N#Cc1c(N2CCN(c3ccc([N+](=O)[O-])cc3)CC2)[n+](=O)c2ccc(Cl)cc2n1[O-] | 8.84 | 
Cc1nonc1OCCn1c([N+](=O)[O-])cnc1C | 0.594 | 
Cc1ccc(NC(=S)NNc2ccc([N+](=O)[O-])cc2S(=O)(=O)Nc2ccccc2C(=O)O)cc1C | 9.64 | 
CN(C)c1ccc(N=Nc2ccccc2C(=O)OCC(=O)N2CCCC2)cc1 | -11.4 | 
Cc1cc(C(=O)N/N=C/c2ccc(O)c([N+](=O)[O-])c2)n[nH]1 | 4.19 | 
Cc1ncc(CO)c(/C=N/NC(=O)c2cc3c(s2)CCCC3)c1O |  | 2.07 µM (active)
Cc1cccc(CCN=c2c([N+](=O)[O-])nn(-c3ccccc3)n2O)c1 | 0.954 | 
CC(=O)O[C@@H]1[C@@H](OC(C)=O)[C@H](n2ccc3cc([N+](=O)[O-])ccc32)OC[C@@H]1OC(C)=O | 14 | 
COc1ccc(C(=O)C(C)OC(=O)CNC(=O)c2ccco2)cc1 (centres undefined) | -3.75 | 
O=C(CSc1ccsc1[N+](=O)[O-])NCCc1ccccc1 | 14.4 | 
CC12CCC(C(=O)Nc3ncc([N+](=O)[O-])s3)(OC1=O)C2(C)C (centres undefined) | -9.04 | 
O=C1c2ccccc2C(=O)c2c1ccc1c(=O)n(C3CCCCC3)[nH]c21 | 0.154 | 
O=C(CCN1C(=O)c2ccccc2C1=O)Nc1ccccc1C(F)(F)F | 11.6 | 
CC(NC(=O)c1ccc(N(C)C)c([N+](=O)[O-])c1)c1ccc(-n2ccnc2)cc1 (centres undefined) | -5.39 | 
O=C(c1ccco1)N1CCN(c2c([N+](=O)[O-])nn(-c3ccc(Cl)cc3)[n+]2[O-])CC1 | -1.34 | 
O=C(COc1cccnc1[N+](=O)[O-])Nc1ccc(F)cc1 | 4.27 | 
Cc1cccc(NC(=O)c2ccc([N+](=O)[O-])s2)c1C | 0.683 | 
COc1ccc2c3n([n+]([O-])c2c1)CCN=C3c1ccc(Cl)cc1 | 20.6 | 
Cc1ccc(NC(=O)c2ccc([N+](=O)[O-])o2)cc1S(=O)(=O)N1CCOCC1 |  | 13.1 µM (active)
Cc1ccn(-c2ccc(NC(=O)c3cccs3)cc2)n1 |  | 9.27 µM (active)
O=[N+]([O-])c1cc(/C=N/Nc2nc(N3CCCCC3)nc(N3CCCCC3)n2)ccc1O | 10.5 | 
Cc1c[n+]([O-])ccc1[N+](=O)[O-] | 1.35 | 
CC(Oc1cccnc1[N+](=O)[O-])C(=O)Nc1cccc(Cl)c1 (centres undefined) | 9.9 | 

SMILES | activity change, negative = cytotoxicity [%] | Potency
CCN(CC)CCCC(C)Nc1c2ccc(Cl)cc2nc2ccc(OC)cc12 (centres undefined) |  | 4.65 µM (active)
O=C(COc1cccnc1[N+](=O)[O-])Nc1cc(S(=O)(=O)N2CCCCC2)ccc1Cl | 22 | 
O=C(Cc1csc(Nc2nc(=S)[nH]c3ccccc23)n1)NCCCN1CCN(c2ccccc2F)CC1 |  | 16.5 µM (active)
O=C(CSc1ccsc1[N+](=O)[O-])NC1CCCC1 | 4.61 | 
CCc1cccc(N=c2c([N+](=O)[O-])nn(-c3ccc(Cl)cc3)n2O)c1 | 18.4 | 
Cc1ccc(S(=O)(=O)N2CCN(C(=O)COc3ccc(C)nc3[N+](=O)[O-])CC2)c(C)c1 | 7.88 | 
O=C1C2C3C=CC(C3)C2C(=O)N1Nc1ccc([N+](=O)[O-])cc1[N+](=O)[O-] (centres undefined) | -9.27 | 
Cc1ccc(CCN=c2c([N+](=O)[O-])nn(-c3ccccc3)n2O)cc1 | -4.07 | 
O=[N+]([O-])c1ccc(CN2CCN(c3ccc(F)cc3)CC2)o1 | 16.3 | 
CCC(=O)N1CCN(c2ccc(NC(=O)c3ccc([N+](=O)[O-])o3)cc2Cl)CC1 |  | 3.69 µM (active)
COc1ccc(-n2nc([N+](=O)[O-])c(=NCc3cccnc3)n2O)cc1 | 11.3 | 
O=[N+]([O-])c1nn(-c2ccc3c(c2)OCCO3)n(O)c1=NCc1ccc(F)cc1 | 23.9 | 
Cc1cc(N2CCN(C)CC2)nc2ccc(NC(=S)N3CCN(c4ccc(Cl)cc4)CC3)cc12 | -17.9 | 
CCn1cc(-c2cc(C(=O)O)c3ccccc3n2)cn1 |  | 2.07 µM (active)
Cc1ccc(C(=O)c2c3ccc([N+](=O)[O-])cc3[n+]([O-])n2CCC(N)=O)cc1 | 19 | 
O=[N+]([O-])c1ccccc1S(=O)(=O)Oc1ccccc1/C=N/n1cnnc1 | -19 | 
N=NC(=O)c1ccccc1Nc1c(O)[nH]c2ccccc12 |  | 16.5 µM (active)
Cc1ccc(N=c2c([N+](=O)[O-])nn(-c3ccccc3)n2O)c(C)c1 | -15.1 | 
CC1CCc2c(sc(NC(=O)CCCn3cnc([N+](=O)[O-])n3)c2C(N)=O)C1 (centres undefined) | 2.15 | 
O=C(Nc1nccs1)c1cc([N+](=O)[O-])ccc1Cl | -1.08 | 
Fc1ccc2cc(-c3ccsc3)ncc2c1 | 28.3 | 
O=C(N/N=C\c1ccc([N+](=O)[O-])o1)C1COc2ccccc2O1 (centres undefined) | -26.2 | 
COc1ccc(-n2nc([N+](=O)[O-])c(=NCCc3ccc(C)cc3)n2O)cc1 | 0.151 | 
COc1cc2nc(N3CCN(C)CC3)nc(NC(C)C)c2cc1OC | -19.6 | 
COc1ccc(NS(=O)(=O)c2ccc(C)cc2)c([N+](=O)[O-])c1 | 13.3 | 

SMILES | activity change, negative = cytotoxicity [%] | Potency
O=C(NN1C(=O)c2ccccc2NC1c1ccc([N+](=O)[O-])o1)c1ccc([N+](=O)[O-])cc1 (centres undefined) | -15.4 | 
CCCOC(=O)/C(=C\c1ccc([N+](=O)[O-])o1)NC(=O)c1ccccc1 | -5.09 | 
O=C(COc1cccnc1[N+](=O)[O-])Nc1cc(Cl)ccc1Cl | 20 | 
O=C(Nc1ccccc1N1CCOCC1)c1ccc([N+](=O)[O-])o1 | 20.1 | 
COC(=O)[C@@]1(Cc2ccc(OC)cc2)[C@H]2c3cc(C(=O)N4CCCC4)n(CCn4cc([N+](=O)[O-])nc4C)c3C[C@H]2CN1C(=O)c1ccccc1 | 3.15 | 
O=C(CCN1C(=O)c2ccccc2C1=O)NCc1ccc(F)cc1 | 21.1 | 
N/C(=N\OC(=O)c1ccc(Cl)cc1[N+](=O)[O-])c1ccccn1 | -18.8 | 
Cc1cc([N+](=O)[O-])nn1Cc1ccc(F)cc1 | -0.393 | 
[O-][n+]1c2ccccc2c2n1CCN=C2c1ccc(Cl)cc1 | 1.04 | 
CCN(CC)C(=O)Cn1cc([N+](=O)[O-])cc1[N+](=O)[O-] | 6.27 | 
CS(=O)(=O)N1CCN(c2ccc(NC(=O)c3ccc([N+](=O)[O-])o3)cc2)CC1 |  | 3.69 µM (active)
NC(=O)c1ccc(NC(=O)COc2ccc([N+](=O)[O-])cc2Cl)cc1 | 15.1 | 
O=C(Cc1ccc([N+](=O)[O-])cc1)N/N=C/c1ccc([N+](=O)[O-])o1 |  | 5.21 µM (active)
CC1=NN(c2nc3ccccc3[nH]2)C(=O)/C1=C/N(C)C |  | 0.927 µM (active)
O=[N+]([O-])c1ccc(-c2ccn[nH]2)o1 | -11.6 | 
O=C(Nc1ccc2oc(-c3ccncc3)nc2c1)c1ccc([N+](=O)[O-])o1 |  | 16.5 µM (active)
O=C(CSc1cccc[n+]1[O-])Nc1cc2c(cc1Cl)C(=O)c1ccccc1C2=O | -16.8 | 
Cc1nnc(N/N=C/c2cccs2)[nH]c1=O |  | 2.07 µM (active)
COc1ccc(C(=O)C(C)OC(=O)CNC(=O)C2CCCCC2)cc1 (centres undefined) | 22.2 | 
O=C(CCCn1cnc([N+](=O)[O-])n1)Nc1cccc(Cl)c1Cl | 11.2 | 
[O-][n+]1c2cc(C(F)(F)F)ccc2c2n1CCN=C2c1ccc(Cl)cc1 | 6.18 | 
Cc1ccc(OCC(=O)c2cc(C)n(C)c2C)c([N+](=O)[O-])n1 | 6.59 | 
O=[N+]([O-])c1ccc(Nc2ccccc2)c2nonc12 | -5.06 | 
O=C1OC(CN(Cc2ccccc2)Cc2ccccc2)CN1N=Cc1ccc([N+](=O)[O-])o1 (centres undefined) | 5.24 | 
COc1ccc(S(=O)(=O)N2CCCCC2)cc1NC(=O)c1ccc([N+](=O)[O-])o1 |  | 3.29 µM (active)

SMILES | activity change, negative = cytotoxicity [%] | Potency
O=[N+]([O-])c1ccc(/C=N/Nc2nc(N3CCCCC3)nc(N3CCCCC3)n2)o1 | -1.62 | 
O=[N+]([O-])c1nn(-c2ccc3c(c2)OCCO3)n(O)c1=NCc1ccccc1Cl | 22.4 | 
COCCn1c(C)cc(C(=O)COc2ccc(C)nc2[N+](=O)[O-])c1C | -1.94 | 
C[C@H]1CN=C(N(C)C)N1CCC1CCCC1 | 0.237 | 
COc1ccc(S(=O)(=O)N2CCOCC2)cc1NC(=O)COc1cccnc1[N+](=O)[O-] | 4.96 | 
CCN(CC)CCCC(C)Nc1cc(/C=C/c2ccccc2Cl)nc2cc(Cl)ccc12 (centres undefined) |  | 2.07 µM (active)
Cc1ccc(S(=O)(=O)CC(=O)Nc2ncc([N+](=O)[O-])s2)cc1 | 1.79 | 
CC1(C)CC2CC(C)(CN2S(=O)(=O)c2cccc(C(=O)O)c2)C1 (centres undefined) | -6.79 | 
Cc1cc(NC(=O)c2ccc([N+](=O)[O-])o2)ccc1NC(=O)c1ccco1 |  | 2.93 µM (active)
Cc1cc(C)cc(Oc2ccc(NC(=O)C3CC=CCC3C(=O)O)cc2)c1 (centres undefined) | -0.27 | 
CC(NC(=O)C12CC3CC(CC(C3)C1)C2)C(=O)NN=Cc1ccc([N+](=O)[O-])o1 (centres undefined) | -23.4 | 
Cc1ncc([N+](=O)[O-])n1CCOC(=O)Nc1ccc(Cl)c(Cl)c1 | 8.58 | 
CCOc1ccc(-c2c(C(=O)N/N=C/c3ccc(C)s3)nnn2-c2nonc2N)cc1 | 11 | 
O=C(c1ccco1)N1CCN(c2c([N+](=O)[O-])nn(-c3cccc(Cl)c3)[n+]2[O-])CC1 | 20.3 | 
O=[N+]([O-])c1nn(-c2ccc3c(c2)OCCO3)n(O)c1=Nc1ccc(Cl)cc1 | 20.9 | 
Cn1nc(-c2ccc(F)cc2)nc2c(=O)n(C)c(=O)nc1-2 |  | 2.61 µM (active)
CC(NC(=O)COc1cccnc1[N+](=O)[O-])c1ccc(Cl)cc1 (centres undefined) | 1.74 | 
O=C(CNc1ccc2ccccc2c1)N/N=C/c1ccc([N+](=O)[O-])o1 | 19.9 | 
O=C(COc1cccnc1[N+](=O)[O-])Nc1ccc2c(c1)OCO2 | 2.74 | 
CCC(=O)Nc1nc(-c2cc([N+](=O)[O-])cs2)cs1 | 22.8 | 
COc1ccc(S(=O)(=O)N2CCN(C(=O)c3ccc([N+](=O)[O-])o3)CC2)cc1 | 1.33 | 
COc1cc(N=Nc2c(C)n(C)n(-c3ccccc3)c2=O)ccc1N | 0.604 | 
O=C(COc1cccnc1[N+](=O)[O-])Nc1ccc2c(c1)CCC2 | 27.1 | 
COc1cc(Nc2ccc(C)cc2)c([N+](=O)[O-])nc1[N+](=O)[O-] | 14.5 | 
